Source: PubChem
This is a sample that favours compounds with a hit; in the whole collection about 2.6% have one here.
Cruzain inh Det = cruzain (T. cruzi) inhibition with detergent | P25779 | purified cruzain, Z-FR-AMC fluorescence, 0.01% Triton | hit rate 0.43% among 200,000 | Potency, µM, most hits filed as inhibitors; also: nearly all actives have a fitted effect of over 40% in size
Target sequence (P25779 123-467 limits assumed): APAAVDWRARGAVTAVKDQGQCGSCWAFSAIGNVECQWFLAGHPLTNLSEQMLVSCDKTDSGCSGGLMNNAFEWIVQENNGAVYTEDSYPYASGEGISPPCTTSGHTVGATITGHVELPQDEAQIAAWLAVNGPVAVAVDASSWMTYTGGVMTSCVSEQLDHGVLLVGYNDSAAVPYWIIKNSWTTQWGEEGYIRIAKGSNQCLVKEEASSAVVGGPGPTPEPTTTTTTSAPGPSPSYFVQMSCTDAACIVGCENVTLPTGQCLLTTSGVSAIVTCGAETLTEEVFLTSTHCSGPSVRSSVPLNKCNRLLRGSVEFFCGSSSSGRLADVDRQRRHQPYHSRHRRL
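Compounds were screened in titration against cruzain (1.5 nM) with 0.01% Triton X-100 to counter colloidal aggregation. Activity was the AMC fluorescence increase over 60 s after adding 2 uM Z-FR-AMC at pH 5.5.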
Cruzain inh noDet = cruzain (T. cruzi) inhibition without detergent; Potency, µM, usual class: inhibitors; AID 1476; hit rate 2.3% among 200,000; purified cruzain, Z-FR-AMC fluorescence, no detergent; also: nearly all actives have a fitted effect of over 40% in size
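Purified cruzain at 1.5 nM, pre-incubated 15 min with compound at room temperature in 100 mM sodium acetate pH 5.5, 5 mM DTT, 0.00005% Triton X-100. Reaction started with 2 uM Z-FR-AMC; AMC fluorescence increase over 60 s gives rate.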
Each line names hits and unclear results; the compound was inactive in the other large screens. Calls follow the shape of the dose curve; as a rule, active = well fitted curve in the direction sought with a large enough effect; inconclusive = small, poorly fitted or top-dose-only effect, or another doubt; inactive = no such curve, though single readings can be large; an effect the other way counts as inactive or inconclusive.

c1cc(CNc2ccc3c(c2)OCO3)ccn1	none
COc1ccc(-c2cn(-c3ccc(C)cc3)c(S(=O)(=O)CC(=O)Nc3ccc(F)cc3)n2)cc1	Cruzain inh noDet 16µM
Cc1ccc(-c2cn(-c3cccc(Cl)c3)c(S(=O)(=O)CC(=O)Nc3cccc(C)c3)n2)cc1	Cruzain inh noDet 16µM
COc1ccc(-c2ccc(C#N)c(SCC(=O)Nc3sc4c(c3C#N)CCC4)n2)cc1	Cruzain inh noDet 12.6µM
CCOC(=O)c1c(C)oc2nc(C)nc(NCc3ccccc3Cl)c12	none
c1coc(-c2nc(-c3ccco3)c(-c3ccco3)nc2-c2ccco2)c1	Cruzain inh Det 7.94µM, Cruzain inh noDet inconclusive
Cc1ccc(-c2nc3ccccc3n2C)o1	none
COC(=O)c1cc2sc(C)cc2n1Cc1nc(-c2ccc(C)cc2)oc1C	none
O=S(=O)(c1ccc2[nH]c3c(c2c1)CCCCC3)N1CCN(c2ccccc2)CC1	Cruzain inh noDet 25µM
Cc1ccc(SCc2ccc(C(=O)Nc3cc([N+](=O)[O-])ccc3C)cc2)cc1	none
O=C1C=CC(=Nc2cccc3c(N=C4C=CC(=O)O4)cccc23)O1	none
CC(=O)OCC1OC(n2cnc3c(Cl)nc(Cl)nc32)C(OC(C)=O)C1OC(C)=O (stereo not given)	none
Cc1cccc(CNC(=O)c2ccc(NC(=O)N3CC(C)Sc4ccccc43)cc2)c1 (stereo not given)	none
CC(C)C(=O)Nc1nnc(SCC(=O)N2c3ccccc3CC2C)s1 (stereo not given)	Cruzain inh Det 10µM, Cruzain inh noDet 31.6µM
COc1ccc(Oc2nc(Oc3ccc(OC)cc3)nc(Oc3ccc(OC)cc3)n2)cc1	Cruzain inh noDet 3.2µM
COc1cc(NC(=O)Nc2nnc(N3CCCCCC3)s2)cc(OC)c1	none
Cn1c(=O)[nH]c(=O)c2c1nc(N1CCN(c3cccc(Cl)c3)CC1)n2CCCc1ccccc1	Cruzain inh noDet 12.6µM
CCc1ccc(CNC(=O)Cn2nc(C)c3nn(-c4ccc(Cl)cc4)c(C)c3c2=O)cc1	none
CC(=O)c1ccc(N2CCN(c3ncnc4onc(-c5ccc(Cl)cc5)c34)CC2)cc1	Cruzain inh noDet 3.2µM
CCCCOC(=O)c1ccc(NC(=O)c2ccc3c(c2)CCN3S(=O)(=O)c2ccccc2)cc1	Cruzain inh noDet 12.6µM
COc1ccc(-n2c(=O)cc(N3CCN(c4ccccc4)CC3)[nH]c2=O)cc1	none
COc1ccc(OC(=O)c2nc(SCc3ccc(C)cc3)ncc2Cl)cc1	Cruzain inh noDet 20µM
CCC(CC)c1nnc(NC(=O)c2cccc(S(=O)(=O)N3CCc4ccccc43)c2)s1	Cruzain inh noDet inconclusive
Cc1cccc(C(=O)NCC(=O)OCc2cc(=O)n3nc(C4CC4)sc3n2)c1	none
Cc1ccccc1OCC(=O)N/N=C/c1cc2ccccc2nc1Cl	none
CCc1ccc(S(=O)(=O)/N=C2/C=C(Sc3ncn[nH]3)C(=O)c3ccccc32)cc1	Cruzain inh noDet 25µM
COc1ccc(CC(=O)N2CCc3c([nH]c4ccccc34)C2c2ccc(SC)cc2)cc1 (stereo not given)	Cruzain inh noDet 25.1µM
COc1ccc(NC(=O)CN2CCCN(Cc3ccc(Cl)cc3)S2(=O)=O)cc1Cl	none
CCOC(=O)c1sc(NC(=O)c2ccncc2)c(C#N)c1C	none
COc1ccc(S(=O)(=O)N2CCN(Cc3nc4ccc(C)cc4o3)CC2)cc1OC	Cruzain inh noDet inconclusive
CCN(CC)S(=O)(=O)c1ccc2c(c1)N(CC(=O)N1CCN(c3cccc(C)c3)C(C)C1)C(=O)CO2 (stereo not given)	Cruzain inh noDet inconclusive
Cc1ccc(NC(=O)Cn2cc(S(=O)(=O)c3ccc(C)cc3)c(=O)c3cc4c(cc32)OCO4)cc1	none
CCOC(=O)c1c(NC(=O)Cn2cnc3sc(C)c(-c4ccccc4)c3c2=O)sc(C)c1C	Cruzain inh noDet 13µM
CCOc1ccc(NC(=O)Cn2c(CCC(=O)O)ccc2-c2ccc(C)cc2)cc1	none
Cc1cc(C(=O)CSc2nnc(-c3ccco3)o2)c(C)n1Cc1ccco1	none
CCc1nn(CC(=O)Nc2ccc(N(CC)CC)cc2C)c(=O)c2cc3sccc3n12	none
COC(=O)CN(C#N)c1nc(SC)nc(N(C)C)n1	Cruzain inh Det 16µM, Cruzain inh noDet 13µM
O=C(/C=C\NCC(=O)c1ccccc1)c1ccc(F)cc1	none
Cc1noc(C)c1CSc1nc2ccccc2c(=O)n1-c1ccc(Cl)cc1	Cruzain inh noDet 20µM
CCOC(=O)C1=C(C)NC(=O)NC1c1cn(-c2ccccc2)nc1-c1ccc(OC(C)C)cc1 (stereo not given)	none
CC(=O)c1ccc(NC(=O)OCCN2CCN(Cc3ccccc3)CCC2=O)cc1	none
Cc1oc2c(cc(NS(=O)(=O)c3ccc(Br)cc3)c3ccccc32)c1C(=O)OCc1ccccc1	none
O=C(Nc1nc2ccc(F)cc2s1)c1cccc(S(=O)(=O)N2CCc3ccccc32)c1	Cruzain inh noDet 7.94µM
CN(C)c1ccc(/C=C/C=C2/SC(=S)N(c3ccccc3)C2=O)cc1	Cruzain inh noDet 7.94µM
COc1ccc(C(=O)NCc2ccc3c(c2)CCN3C(=O)c2ccc(F)cc2)cc1	none
CCc1ccccc1N(CC)C(=O)c1cc2c(s1)-c1ccccc1SC2	none
COc1ccc(Br)cc1C1CC(=O)N2CN(C)CSC2=C1C#N (stereo not given)	none
CCOc1ccc(NC(=S)N(CCc2c(C)[nH]c3ccc(C)cc23)Cc2ccco2)cc1	Cruzain inh noDet 3.2µM
Cc1ccc2nc(SCC(=O)Nc3ccc(C)c([N+](=O)[O-])c3)[nH]c2c1	none
COc1ccc(-c2noc(CSc3nc4sc(C)c(C)c4c(=O)n3-c3ccccc3)n2)cc1	Cruzain inh noDet 7.9µM
O=C(CSc1nc2ccccc2c(=O)n1Cc1ccco1)NCc1ccco1	none
CN1CCN(c2ncc3nc(-c4ccccc4)c(=O)n(C4CC4)c3n2)CC1	Cruzain inh Det 32µM, Cruzain inh noDet 25µM
COc1ccc([N+](=O)[O-])cc1NS(=O)(=O)c1ccccc1	none
Cc1nc2cnc(OCc3ccccc3)nc2n(CCc2ccccc2)c1=O	Cruzain inh noDet inconclusive
O=S(=O)(Nc1ccc(-c2ccc(N3CCCC3)nn2)cc1)c1ccccc1Cl	Cruzain inh noDet inconclusive
Cc1cc(C)nc(Nc2ccc(N3CCCC3)cc2)n1	Cruzain inh noDet 32µM
O=C(Nc1ccc(Cl)cc1)Nc1nc(-c2sccc2Br)cs1	Cruzain inh noDet 10µM
CCc1ccc(NC(=O)Cn2nnc(C(=O)NCc3ccc(C)cc3)c2N)cc1	Cruzain inh noDet 20µM
CCOc1cc(/C=N/NC(N)=S)cc(Br)c1OCc1ccccc1C	Cruzain inh Det 3.2µM, Cruzain inh noDet 1µM
COc1cc(C2Nc3ccccc3-c3nnc(SCc4ccc(C)cc4)nc3O2)cc(OC)c1O (stereo not given)	none
CCCOc1ccc(C(=O)Nc2ccc(N3CCN(C(C)=O)CC3)cc2)cc1	Cruzain inh noDet inconclusive
CCn1c(=NC(=O)c2ccc3c(c2)OCCO3)sc2c(C)ccc(OC)c21	none
c1ccc(-c2csc(Nc3ccc4c(c3)OCCO4)n2)cc1	Cruzain inh noDet inconclusive
Clc1ccccc1Cn1nnc2c(N3CCCC3)ncnc21	none
c1ccc2[nH]c(CSc3ncnc4c3oc3ccccc34)nc2c1	Cruzain inh Det inconclusive, Cruzain inh noDet 16µM
COc1ccccc1C(=O)Nc1cc2c(cc1N1CCCCC1)n(C)c(=O)n2C	none
CCOc1ccc(N(CC)S(=O)(=O)c2cc(Br)cc3c2N(C(C)=O)C(C)C3)cc1 (stereo not given)	Cruzain inh noDet inconclusive
